These results are taken from ChEMBL document CHEMBL2218924, “A broad activity screen in support of a chemogenomic map for kinase signalling research and drug discovery” (Biochem J, 2013).

The target in experiment [1] is T1, Serine/threonine-protein kinase BRSK1 (Homo sapiens) (UniProt Q8TDC3).
T1 sequence (whole entry): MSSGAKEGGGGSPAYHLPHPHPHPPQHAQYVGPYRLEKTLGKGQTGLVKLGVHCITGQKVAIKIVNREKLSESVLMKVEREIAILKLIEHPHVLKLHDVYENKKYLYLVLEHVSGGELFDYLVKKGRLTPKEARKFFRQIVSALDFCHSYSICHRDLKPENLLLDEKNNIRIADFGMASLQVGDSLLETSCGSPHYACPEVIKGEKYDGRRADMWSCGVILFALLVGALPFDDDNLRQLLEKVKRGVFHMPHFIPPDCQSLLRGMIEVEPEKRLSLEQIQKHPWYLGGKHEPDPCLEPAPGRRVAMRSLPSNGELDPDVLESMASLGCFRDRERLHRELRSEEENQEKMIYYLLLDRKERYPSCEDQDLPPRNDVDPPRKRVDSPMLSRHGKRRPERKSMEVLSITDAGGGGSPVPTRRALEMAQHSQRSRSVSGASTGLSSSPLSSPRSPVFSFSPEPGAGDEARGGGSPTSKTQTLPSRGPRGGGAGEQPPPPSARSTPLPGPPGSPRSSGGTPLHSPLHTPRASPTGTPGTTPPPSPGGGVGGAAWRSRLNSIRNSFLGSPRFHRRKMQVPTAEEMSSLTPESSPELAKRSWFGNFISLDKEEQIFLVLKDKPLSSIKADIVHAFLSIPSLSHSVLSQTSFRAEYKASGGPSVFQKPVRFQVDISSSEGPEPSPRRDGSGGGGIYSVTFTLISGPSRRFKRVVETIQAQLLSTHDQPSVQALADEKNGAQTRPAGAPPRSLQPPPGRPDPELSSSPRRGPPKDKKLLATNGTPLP
The following applies: at 1 µM.

The target of experiment [2] is T1, Serine/threonine-protein kinase BRSK1 (Homo sapiens). The note with it: at 10 µM.
Experiment [3] concerns the target T2, Serine/threonine-protein kinase BRSK2 (Homo sapiens) (UniProt Q8IWQ3).
T2 sequence (whole entry): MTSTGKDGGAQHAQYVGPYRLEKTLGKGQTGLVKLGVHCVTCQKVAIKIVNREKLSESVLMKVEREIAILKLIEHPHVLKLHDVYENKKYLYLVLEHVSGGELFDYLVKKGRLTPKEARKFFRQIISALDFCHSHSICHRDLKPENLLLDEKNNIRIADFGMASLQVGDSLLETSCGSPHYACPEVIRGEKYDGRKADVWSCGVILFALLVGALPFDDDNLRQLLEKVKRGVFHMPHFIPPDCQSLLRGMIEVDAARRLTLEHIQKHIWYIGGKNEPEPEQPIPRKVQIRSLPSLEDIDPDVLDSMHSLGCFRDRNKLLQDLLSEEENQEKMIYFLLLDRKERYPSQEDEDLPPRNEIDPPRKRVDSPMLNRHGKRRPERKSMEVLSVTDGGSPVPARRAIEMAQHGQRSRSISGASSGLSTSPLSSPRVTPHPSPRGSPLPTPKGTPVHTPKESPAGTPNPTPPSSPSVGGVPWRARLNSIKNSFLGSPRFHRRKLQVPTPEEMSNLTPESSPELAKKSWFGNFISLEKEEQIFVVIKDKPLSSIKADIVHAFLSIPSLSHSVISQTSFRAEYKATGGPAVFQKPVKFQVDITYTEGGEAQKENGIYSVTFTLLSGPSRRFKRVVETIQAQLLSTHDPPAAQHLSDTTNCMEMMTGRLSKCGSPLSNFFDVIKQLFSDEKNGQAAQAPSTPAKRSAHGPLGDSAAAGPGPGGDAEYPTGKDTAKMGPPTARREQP
The note with it: at 1 µM.

Experiment [4] addresses T2, Serine/threonine-protein kinase BRSK2 (Homo sapiens). The note with it: at 10 µM.
For experiment [5], the target named is T3, Cyclin-dependent kinase 1/cyclin B1 (Homo sapiens) (UniProt P06493+P14635). The following applies: at 1 µM.
Experiment [6] has as its target T3, Cyclin-dependent kinase 1/cyclin B1 (Homo sapiens). The note with it: at 10 µM.
Experiment [7] concerns the target T4, Cyclin-dependent kinase 2/cyclin A (Homo sapiens) (UniProt P24941+P20248+P78396). The note with it: at 1 µM.
Experiment [8] addresses T4, Cyclin-dependent kinase 2/cyclin A (Homo sapiens). The note with it: at 10 µM.
Experiment [9] deals with T5, Cyclin-dependent kinase 2/cyclin E (Homo sapiens) (UniProt P24864+P24941+O96020). The following applies: at 1 µM.
The target in experiment [10] is T5, Cyclin-dependent kinase 2/cyclin E (Homo sapiens). The note with it: at 10 µM.

T3 sequence (P06493 whole entry, looked up): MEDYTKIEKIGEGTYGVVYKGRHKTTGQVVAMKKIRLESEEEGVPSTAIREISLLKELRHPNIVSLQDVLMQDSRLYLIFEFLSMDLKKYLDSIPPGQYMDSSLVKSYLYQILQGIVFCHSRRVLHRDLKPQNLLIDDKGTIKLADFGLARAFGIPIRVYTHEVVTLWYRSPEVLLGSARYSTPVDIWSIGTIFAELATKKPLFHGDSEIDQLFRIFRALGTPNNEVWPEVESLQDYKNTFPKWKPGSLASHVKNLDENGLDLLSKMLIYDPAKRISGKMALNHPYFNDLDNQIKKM
T3 sequence (P14635 whole entry, looked up): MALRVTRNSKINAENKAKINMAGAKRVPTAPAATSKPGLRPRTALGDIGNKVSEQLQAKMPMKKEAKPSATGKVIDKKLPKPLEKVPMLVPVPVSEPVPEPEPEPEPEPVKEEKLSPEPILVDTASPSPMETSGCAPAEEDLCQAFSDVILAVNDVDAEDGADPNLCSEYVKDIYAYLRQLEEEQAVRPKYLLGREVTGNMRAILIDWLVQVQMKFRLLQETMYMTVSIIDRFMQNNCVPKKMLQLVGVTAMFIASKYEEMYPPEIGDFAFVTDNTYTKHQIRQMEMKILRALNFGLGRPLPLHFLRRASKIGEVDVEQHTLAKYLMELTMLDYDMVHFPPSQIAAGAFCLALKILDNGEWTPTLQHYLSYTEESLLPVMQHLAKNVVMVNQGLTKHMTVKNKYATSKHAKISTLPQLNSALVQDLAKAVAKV

For `O=c1c2ccccc2[nH]c(=S)n1CCN1CCC(=C(c2ccc(F)cc2)c2ccc(F)cc2)CC1`, the residual activity – broadly, the signal under treatment as a percentage of the control signal – is 63% in experiment [1]; 78% in experiment [2]; 96% in experiment [3]; 72% in experiment [4]; 114% in experiment [5]; 104% in experiment [6]. Besides, the residual activity in experiment [7] was 143%; in [8], 80%; in [9], 99%; in experiment [10], 88%.
As to `O=C1NC(=O)/C(=C\c2ccc3nccnc3c2)S1`, the residual activity was found to be 59% in experiment [1]; 65% in experiment [2]; 78% in [3]; 77% in experiment [4]; 79% in experiment [5]; 31% in [6]. Besides, the residual activity in experiment [7] is 132%; in experiment [8], 47%; in [9] it was 94%; in experiment [10], 98%.
`O=Nc1c(-c2c(O)[nH]c3ccccc23)[nH]c2ccccc12`: the residual activity worked out at 13% in [1]; 12% in experiment [2]; 10% in experiment [3]; 5% in [4]; 35% in experiment [5]; 19% in experiment [6]. Also, the residual activity in [7] is 19%; in [8], 5%; in experiment [9] it was 6%; in experiment [10] it was -1%.
For `Cc1cncc2cccc(S(=O)(=O)N3CCCN(C(=O)CN)C[C@H]3C)c12`, the residual activity in [1] is 57%; in experiment [2] it was 66%; in experiment [3], 89%; in experiment [4] it was 33%; in [9] it was 97%; in experiment [10], 93%.
For the compound `Cc1cc2ncc(-c3ccccc3)nc2cc1C`, the residual activity in [3] was 103%; in experiment [4], 97%; in experiment [5] it was 104%; in experiment [6], 103%; in experiment [7] it was 135%; in experiment [8], 82%. In addition, the residual activity in experiment [9] is 100%; in [10], 104%.
`c1ccc2c(-c3ccncc3)c[nH]c2c1`: the residual activity turned out to be 52% in [1]; 59% in experiment [2]; 106% in experiment [3]; 61% in [4]; 83% in experiment [8].
With `CN(C)CCCn1cc(C2=C(c3c[nH]c4ccccc34)C(=O)NC2=O)c2ccccc21`, the residual activity in experiment [1] came out at 42%; in experiment [2], 39%; in experiment [3], 71%; in experiment [4] it was 22%; in [5] it was 102%; in experiment [6], 40%. The residual activity turned out to be 128% in [7], 38% in experiment [8] and 35% in experiment [10].
As to `Nc1ccc2ncnc(NCCc3ccc(Oc4ccccc4)cc3)c2c1`, the residual activity turned out to be 49% in [2]; 113% in [3]; 99% in experiment [4]; 99% in experiment [5]; 95% in experiment [6]; 92% in [7]. For the same compound, the residual activity worked out at 80% in experiment [8], 98% in experiment [9] and 90% in [10].
For `N#Cc1cnc2cnc(NCc3cccnc3)cc2c1Nc1ccc(F)c(Cl)c1`, the residual activity in experiment [3] amounted to 100%; in [4], 94%; in experiment [5], 9%; in experiment [6] it was 8%; in experiment [7], 91%; in [8] it was 91%.
Regarding `COc1cc2ncc(-c3ccccc3)nc2cc1OC`, the residual activity in experiment [1] is 96%; in [2] it was 86%; in experiment [3], 80%; in [4], 67%; in experiment [7], 129%.
Regarding `CC(=O)c1ccc(N2CCOCC2)cc1O`, the residual activity in experiment [1] was 93%; in [2], 95%; in experiment [3] it was 110%; in [5] it was 104%; in experiment [6], 100%; in experiment [7] it was 103%. The residual activity in experiment [8] stood at 88%; in experiment [9] it was 104%; in experiment [10] it was 100%.
On to `Oc1n[nH]c2nnc(-c3c(-c4ccccc4)nn4ccccc34)cc12`, for which the residual activity is 88% in experiment [1]; 76% in [2]; 112% in experiment [3]; 83% in [4]; 109% in [5]; 105% in [6]. Besides, the residual activity in experiment [7] is 89%; in experiment [8] it was 86%; in experiment [9], 89%; in experiment [10], 93%.
For the compound `COc1cc2ncnc(Nc3ccc(NC(=O)c4ccccc4)cc3)c2cc1OC`, the residual activity in experiment [1] came to 67%; in [2] it was 63%; in experiment [4], 99%; in [6], 101%; in experiment [7], 144%; in [8], 93%. For the same compound, the residual activity in experiment [9] and in experiment [10] was 104% in each case.
With `COc1ccc(C(=O)Nc2sc3c(c2C(N)=O)CCCC3)cc1OC`, the residual activity was found to be 93% in experiment [1]; 96% in [2]; 105% in experiment [3]; 103% in [4]; 98% in [5]; 93% in [6]. Besides, the residual activity turned out to be 134% in experiment [7], 91% in experiment [8], 106% in experiment [9] and 97% in experiment [10].
`O=C1Nc2ccc(Br)cc2/C1=C\c1cc2c([nH]1)CCCC2`: the residual activity is 105% in experiment [2]; 107% in [3]; 113% in experiment [4]; 110% in [5]; 110% in [6].
For `Nc1n[nH]c2nnc(-c3c(-c4ccccc4)nn4ccccc34)cc12`, the residual activity came out at 92% in [1]; 70% in experiment [2]; 103% in [3]; 96% in experiment [4]; 107% in [5]; 99% in [6]. In addition, the residual activity turned out to be 92% in experiment [7], 90% in experiment [8], 93% in [9] and 96% in [10].
On to `Ic1cccc(CSc2nnc(-c3ccncc3)o2)c1`, for which the residual activity in [1] was determined as 84%; in experiment [2] it was 87%; in experiment [3], 113%; in experiment [4], 97%; in [5], 18%; in experiment [6], 14%. Also, the residual activity was determined as 85% in experiment [7], 68% in experiment [8], 41% in experiment [9] and 32% in experiment [10].
On to `c1ccc(-c2n[nH]cc2-c2ccnc3ccccc23)nc1`, for which the residual activity in [1] is 104%; in [2], 58%; in [10], 94%.
Turning to `COc1cc2ncnc(Nc3ccc(O)c(Br)c3)c2cc1OC`, the residual activity is 17% in [1]; 22% in experiment [2]; 91% in experiment [3]; 34% in [4]; 100% in experiment [5]; 68% in [6]. Besides, the residual activity in experiment [8] is 42%; in experiment [9], 102%; in experiment [10] it was 88%.
Regarding `CCN(CC)C(=O)c1ccc(Nc2nc(OCC3CCCCC3)c3nc[nH]c3n2)cc1`, the residual activity in experiment [1] was found to be 62%; in experiment [2], 15%; in experiment [4], 20%; in experiment [6] it was 26%; in experiment [7], 59%; in [8] it was 9%. The residual activity in [9] came to 52%; in experiment [10] it was 7%.
